Activity calls are given as the source filed them.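 How the source made its calls, unless noted: active means visual image review flags a hit and inhibition of aggregation exceeds 20%; inconclusive means visual hit but inhibition at or below 20%; inactive means no hit on visual image review.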

Assay [1] is described as follows: inhibitors of TNFa-induced NFkB p65 translocation, primary screen, imaging, HUVEC, MLSMR starter and 10KST1 sets (AID 438;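 active means inhibition above 20% together with a positive visual image hit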;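 further: compound added about 3h40 before a 20 min TNFalpha stimulation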;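 on inhibition: signal is the nuclear over cytoplasmic p65 intensity ratio per well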). Particulars: HUVEC TNFa-induced p65 nuclear translocation; cell count: measured here: nuclei count (cytotoxicity indicator), at 2.08 µM; inhibition: at 2 µM, stronger effect = higher value, 0% TNFa-plus-vehicle, 100% no-TNFa wells.
Assay [2] is described as follows: reduction of polyQ htt aggregates in cells – imaging, exon1htt(103Q)mCFP cells, high-content imaging, primary screen (AID 483).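 Further: compound exposure lasted 3 days before fixation.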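 On nuclei count: percent of the per-plate median nuclei count of sample wells.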 As to conditions: exon1htt(103Q)mCFP cell line, aggregate imaging, at 2 µM; inhibition of aggregation: stronger effect = higher value; nuclei count: measured here: cell count, toxicity.
A short description of assay [3]: endothelial E-selectin expression blockers – imaging, HUVEC, immunofluorescence, MLSMR starter and 10KST1 sets, primary screen (AID 487;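 active means visually confirmed hit in the image check and inhibition above 20%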;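 on inhibition: signal is fraction of cell area covered by stained E-selectin grains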;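 on nuclei count: 100% = median nuclei count of all wells on the same plate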). Particulars: HUVEC TNFalpha-induced E-selectin immunofluorescence imaging, at 2 µM; inhibition: stronger effect = higher value; nuclei count: measured here: cell number, toxicity.
The target of assay [4] is Voltage-gated potassium channel subunit beta-2 (Rattus norvegicus) (UniProt P62483). Description: inhibitors of rat Kvbeta2 reductase activity – biochemical, NADPH fluorescence, primary screen (AID 622;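 active means fluorescence slope higher than the sample average by over 3 SD, cut at about -0.22 in these data, passing the limit was not always enough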;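 further: slope of raw intensity against log time taken from 70 to 1610 s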). Particulars: recombinant KvBeta, 4-cyanobenzaldehyde reduction, at 10 µM, stronger effect = higher value.
Chain of Voltage-gated potassium channel subunit beta-2 (Rattus norvegicus) (P62483 whole entry, looked up): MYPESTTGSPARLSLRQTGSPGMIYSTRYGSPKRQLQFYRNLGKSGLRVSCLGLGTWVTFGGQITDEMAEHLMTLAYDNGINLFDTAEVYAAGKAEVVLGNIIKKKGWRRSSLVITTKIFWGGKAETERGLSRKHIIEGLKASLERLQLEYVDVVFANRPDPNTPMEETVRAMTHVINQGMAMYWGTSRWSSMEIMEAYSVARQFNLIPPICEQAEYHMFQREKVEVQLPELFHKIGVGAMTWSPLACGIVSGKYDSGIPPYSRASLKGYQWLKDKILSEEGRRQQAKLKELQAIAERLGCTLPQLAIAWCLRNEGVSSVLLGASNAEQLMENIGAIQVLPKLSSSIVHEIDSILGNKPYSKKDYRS
For assay [5] the target is unchanged. Description: enhancers of rat Kvbeta2 NADPH turnover – biochemical, NADPH fluorescence, primary screen (AID 623;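 active means NADPH fluorescence slope more negative than the mean of all samples by about 3 SD, 99.7% confidence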;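 further: fluorescence intensity change per second fitted from 20 to 320 s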). Particulars: Recombinant KvBeta, NADPH fluorescence decrease slope, 10 min; at 10 µM; stronger effect = lower value.
Assay [6] concerns the target Alpha-2C adrenergic receptor (Homo sapiens) (UniProt P18825). Put plainly: compounds altering alpha2C-coupled GIRK flux – cell-based, HEK293 alpha2C/GIRK1/2, thallium flux, primary screen (AID 624;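 active means fluorescence slope after compound addition differing from the mean of all screened samples at 99.7% confidence, in either direction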;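 further: slope of fluorescence ratio to pre-addition baseline per second over 15 to 24 s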). As to conditions: thallium flux BTC fluorescence, at 10 µM, actives lie on both sides.
Assay [7] can be described thus: blockers of RIG-like receptor reporter activation – cell-based, Sendai virus stimulus, luciferase, 10K MLSCN set, TLR/RLR signaling modifier project, primary screen (AID 602276;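 active means inhibition at or above 50% at 10 µM; inactive means inhibition below 50%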;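 further: firefly luciferase from ISG56 promoter only with Renilla not read in this screen; 0% = Sendai virus plus DMSO and 100% = medium plus DMSO without virus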). Particulars: HEK293 RL24 IRF3 luciferase reporter, at 10 µM, stronger effect = higher value.
Assay [8] can be described thus: TLR3 IRF3 reporter activation blockers – cell-based, poly I:C stimulus, luciferase, 10K MLSCN set, primary screen (AID 602277;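 active means inhibition of the reporter signal at or above 50%; inactive means inhibition below 50%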). Particulars: HEK293-TLR3 RL24 IRF3 luciferase reporter, at 10 µM, stronger effect = higher value. (In general: A reporter such as luciferase makes a cellular process visible.)

Chain of Alpha-2C adrenergic receptor (Homo sapiens) (P18825 whole entry, looked up): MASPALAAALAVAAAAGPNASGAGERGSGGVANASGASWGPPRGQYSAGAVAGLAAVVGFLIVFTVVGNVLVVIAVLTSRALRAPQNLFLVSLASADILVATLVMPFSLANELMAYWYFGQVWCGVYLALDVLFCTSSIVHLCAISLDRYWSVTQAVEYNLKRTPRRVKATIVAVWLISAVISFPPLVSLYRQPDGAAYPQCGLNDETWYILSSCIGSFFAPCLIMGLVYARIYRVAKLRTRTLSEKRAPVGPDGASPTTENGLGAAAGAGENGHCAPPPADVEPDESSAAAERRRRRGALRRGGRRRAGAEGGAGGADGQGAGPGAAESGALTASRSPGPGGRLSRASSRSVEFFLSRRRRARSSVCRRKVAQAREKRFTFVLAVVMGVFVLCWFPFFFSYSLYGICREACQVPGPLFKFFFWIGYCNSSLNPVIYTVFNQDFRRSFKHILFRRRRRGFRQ

One may read the inhibition as the change of the read-out against control, counted positive when it falls. As to `CC1CCN(C(=O)CN2C(=O)C(C)(C)Oc3ccc(C(=O)NC4CCCC4)cc32)CC1`, the cell count in assay [1] stood at 458. The inhibition in assay [1] is 0.3% (inactive); in assay [3] it was -83.6% (inactive); in assay [7], -6.8% (inactive); in assay [8], 14.6% (inactive). Besides, in assay [2], the inhibition of aggregation was -4.6% (inactive). In addition, the nuclei count in assay [2] worked out at 84.4%; in assay [3], 117%. In assay [4], the fluorescence slope was -0.503 (inactive). Moreover, the NADPH fluorescence slope in assay [5] is -1.2e-05 (inactive). Moreover, the slope in assay [6] was 0.00666 (inactive).
As for `COC(=O)Oc1c(Br)c(=O)oc2ccccc12`, the cell count in assay [1] worked out at 594. Further, the inhibition in assay [1] was 7.7% (inactive); in assay [3], -49.4% (inactive); in assay [7], -15.5% (inactive); in assay [8], -23.7% (inactive). Moreover, the inhibition of aggregation in assay [2] is -8.6% (inactive). The figures for the nuclei count in assay [2] and in assay [3] were 99.4% and 110%, respectively. Also, in assay [4], the fluorescence slope is -0.443 (inactive). In addition, the NADPH fluorescence slope in assay [5] was -3.2e-05 (inactive). Moreover, the slope in assay [6] was 0.00521 (inactive).
For the compound `CCOC(=O)CSc1nnc([C@H](CC(C)C)NC(=O)OC(C)(C)C)o1`, in assay [1], the cell count came out at 696. For the same compound, the inhibition in assay [1] is 6.5% (inactive); in assay [3], 13.7% (inactive); in assay [7] it was 13.5% (inactive); in assay [8], 14.4% (inactive). For the same compound, the inhibition of aggregation in assay [2] is 23.3% (inactive). For the same compound, the nuclei count in assay [2] amounted to 81.4%; in assay [3], 104%. For the same compound, the fluorescence slope in assay [4] is -0.501 (inactive). Further, in assay [5], the NADPH fluorescence slope is -1.8e-05 (inactive). Further, the slope in assay [6] was 0.0048 (inactive).
As to `CCOC(=O)c1sc(NC(=O)c2noc3c2CCCC3)c(C(=O)OCC)c1C`, the cell count in assay [1] turned out to be 688. For the same compound, the inhibition is -2.9% (inactive) in assay [1], -47.9% (inactive) in assay [3], 2.17% (inactive) in assay [7] and 6.46% (inactive) in assay [8]. For the same compound, in assay [2], the inhibition of aggregation is -14.8% (inactive). In addition, the nuclei count was determined as 120% in assay [2] and 87.6% in assay [3]. Also, the fluorescence slope in assay [4] was -0.549 (inactive). In addition, in assay [5], the NADPH fluorescence slope is 1e-05 (inactive). Besides, the slope in assay [6] was 0.0086 (inactive).
`CCC(C)(C(=O)NC1CCCCC1)N(Cc1ccco1)C(=O)c1ccc2c(c1)OCO2` (centres undefined): the cell count in assay [1] came to 593. For the same compound, the inhibition was -9.3% (inactive) in assay [1], 25.6% (inactive) in assay [3], 21.1% (inactive) in assay [7] and 49.5% (inactive) in assay [8]. For the same compound, in assay [2], the inhibition of aggregation is -2.7% (inactive). Moreover, the nuclei count amounted to 80.7% in assay [2] and 95.5% in assay [3]. In assay [4], the fluorescence slope is -0.423 (inactive). The NADPH fluorescence slope in assay [5] is -7.4e-06 (inactive). Further, the slope in assay [6] was 0.00563 (inactive).
On to `CC1=C(C(=O)Nc2ccc(F)cc2)C(c2cccc(C)c2)n2nc(CCCO)nc2N1` (centres undefined), for which, in assay [1], the cell count amounted to 784. Also, the inhibition is -3.5% (inactive) in assay [1], -32.3% (inactive) in assay [3], 13.9% (inactive) in assay [7] and 41.1% (inactive) in assay [8]. Further, in assay [2], the inhibition of aggregation is 6.5% (inactive). In addition, the nuclei count in assay [2] worked out at 88.4%; in assay [3], 133%. For the same compound, the fluorescence slope in assay [4] was -0.405 (inactive). Besides, in assay [5], the NADPH fluorescence slope is -1.6e-05 (inactive). Further, the slope in assay [6] was 0.00457 (inactive).
As for `COC(=O)C1(C(F)(F)F)N=C2Sc3ccccc3N2C(N2CCOCC2)=N1` (centres undefined), the cell count in assay [1] stood at 760. For the same compound, the inhibition in assay [1] is -8.1% (inactive); in assay [3] it was -62.6% (inactive); in assay [7], 11.6% (inactive); in assay [8], 26.4% (inactive). Moreover, in assay [2], the inhibition of aggregation was 8.1% (inactive). Moreover, the results for the nuclei count in assay [2] and in assay [3] were 76.2% and 107%, respectively. For the same compound, in assay [4], the fluorescence slope is -0.54 (inactive). The NADPH fluorescence slope in assay [5] was -4.9e-05 (inactive). In assay [6], the slope was 0.00667 (inactive).
Consider `CCn1c(SCC(=O)C(C)(C)C)nnc1-c1cnccn1`, for which, in assay [1], the cell count was 581. Also, the inhibition was 6.5% (inactive) in assay [1], -27.3% (inactive) in assay [3], 2.48% (inactive) in assay [7] and 1.65% (inactive) in assay [8]. Further, the inhibition of aggregation in assay [2] was 9.1% (inactive). Also, the nuclei count in assay [2] came to 98.5%; in assay [3], 100%. For the same compound, the fluorescence slope in assay [4] is -0.51 (inactive). Further, the NADPH fluorescence slope in assay [5] was -6.4e-06 (inactive). In addition, the slope in assay [6] was 0.00526 (inactive).
With `COc1ccc(C(=O)N2CCCc3ccccc32)cc1`, the cell count in assay [1] was 433. Further, the inhibition in assay [1] was 2.5% (inactive); in assay [3] it was 4.7% (inactive); in assay [7], 7.26% (inactive); in assay [8], 5.78% (inactive). Besides, the inhibition of aggregation in assay [2] was -1.4% (inactive). The results for the nuclei count in assay [2] and in assay [3] were 107% and 110%, respectively. In addition, the fluorescence slope in assay [4] is -0.519 (inactive). In addition, in assay [5], the NADPH fluorescence slope is -8e-05 (inactive). Moreover, the slope in assay [6] was 0.00477 (inactive).
As to `O=C(Nc1ccccc1-c1ccccc1)NC1CCN(C(=O)N2CCOCC2)CC1`, in assay [1], the cell count turned out to be 497. The inhibition was 0% (inactive) in assay [1], 6.6% (inactive) in assay [3], 13.4% (inactive) in assay [7] and 18.7% (inactive) in assay [8]. Also, the inhibition of aggregation in assay [2] was -19.4% (inactive). Also, the values for the nuclei count in assay [2] and in assay [3] were 113% and 96.7%, respectively. For the same compound, the fluorescence slope in assay [4] is -0.5 (inactive). Also, the NADPH fluorescence slope in assay [5] was -4.4e-05 (inactive). Moreover, in assay [6], the slope was 0.00404 (inactive).
Consider `CCOc1ccc2nc(SCc3ccc(C(=O)OC)o3)[nH]c2c1`, for which the cell count in assay [1] worked out at 335. For the same compound, the inhibition was 15.9% (inactive) in assay [1], -39.4% (inactive) in assay [3], 8.32% (inactive) in assay [7] and -5.74% (inactive) in assay [8]. For the same compound, in assay [2], the inhibition of aggregation was 16.9% (inactive). The nuclei count stood at 96.5% in assay [2] and 112% in assay [3]. Besides, in assay [4], the fluorescence slope is -0.546 (inactive). The NADPH fluorescence slope in assay [5] is 2e-06 (inactive). In addition, in assay [6], the slope was 0.00497 (inactive).
As to `CCCC(=O)Nc1nnc(CC(=O)N2CCCC2)s1`, in assay [1], the cell count was found to be 845. For the same compound, the inhibition in assay [1] was 4.5% (inactive); in assay [3], -55% (inactive); in assay [7], 14.1% (inactive); in assay [8], 21.6% (inactive). In addition, the inhibition of aggregation in assay [2] was 3.1% (inactive). In addition, the nuclei count in assay [2] came to 106%; in assay [3], 115%. The fluorescence slope in assay [4] is -0.31 (inactive). For the same compound, in assay [5], the NADPH fluorescence slope is -5.4e-05 (inactive). Besides, in assay [6], the slope is 0.006 (inactive).
Turning to `CC(C)(C)OC(=O)N1CCCC1C(=O)N1CCc2ccccc21` (centres undefined), the cell count in assay [1] was 411. For the same compound, the inhibition in assay [1] was 5.6% (inactive); in assay [3], -19.6% (inactive); in assay [7] it was 10.9% (inactive); in assay [8], 33.9% (inactive). Besides, the inhibition of aggregation in assay [2] is -0.3% (inactive). In addition, the nuclei count in assay [2] worked out at 103%; in assay [3], 104%. Further, the fluorescence slope in assay [4] was -0.614 (inactive). Also, in assay [5], the NADPH fluorescence slope is -1.2e-06 (inactive). Also, in assay [6], the slope was 0.00514 (inactive).
Consider `CCOCCCNC(=O)C(c1ccc(C)cc1)N(Cc1ccc2c(c1)OCO2)C(=O)c1cnccn1` (centres undefined), for which the cell count in assay [1] is 275. In addition, the inhibition in assay [1] was 13.1% (inactive); in assay [3], -40.9% (inactive); in assay [7], 9.6% (inactive); in assay [8], 17% (inactive). For the same compound, the inhibition of aggregation in assay [2] was 16.3% (inactive). The results for the nuclei count in assay [2] and in assay [3] were 102% and 107%, respectively. In addition, in assay [4], the fluorescence slope was -0.471 (inactive). Besides, the NADPH fluorescence slope in assay [5] was 4.1e-05 (inactive). For the same compound, the slope in assay [6] was 0.00515 (inactive).

The values above are taken from PubChem BioAssay.
